Laboratory results from the supplement of paper PMC12067926.

How the values were obtained:
Test in all cases: relative growth (AUC of 72 h growth curve relative to DMSO control, dAUC) (ratio); higher = more growth (less inhibition), active = hit call of the paper
Conditions in all cases: 20 µM;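 active = growth AUC significantly below the DMSO wells by Dunnett test; inactive = the rest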
[1] = system: Aeromonas 1 (Aeromonas sp. AE235)
How it was run: (§1)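 Cultures grown to carrying capacity in Luria–Bertani medium, drawn from Icelandic stream sediment and Silwood Park soil isolates and whole sediment communities, were diluted 1:100 into 96-well plates with each chemical at 20 µM (1% DMSO) and read at A600 hourly for 72 h. The spline-integrated area under the growth curve, divided by the mean of the DMSO controls, is reported as relative growth (dAUC). Values are means of three biological replicates.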

[2] = system: Aeromonas 2 (Aeromonas sobria)
How it was run: as §1

[3] = system: Aeromonas 3 (Aeromonas popoffii)
How it was run: as §1

[4] = system: Argrobacterium 1 (Agrobacterium sp.)
How it was run: as §1

[5] = system: Arthrobacter 1 (Arthrobacter humicola)
How it was run: as §1

[6] = system: Arthrobacter 2 (Arthrobacter humicola)
How it was run: as §1

[7] = system: Arthrobacter 3 (Arthrobacter sp.)
How it was run: as §1

Community 10 = system: Community 10
How it was run: as §1

Community 4 = system: Community 4
How it was run: as §1

Community 6 = system: Community 6
How it was run: as §1

Community 7 = system: Community 7
How it was run: as §1

Community 8 = system: Community 8
How it was run: as §1

Community 9 = system: Community 9
How it was run: as §1

[8] = system: Flavobacterium 1 (Flavobacterium glaciei)
How it was run: as §1

[9] = system: Flavobacterium 2 (Flavobacterium succinicans)
How it was run: as §1

[10] = system: Hymenobacter 1 (Hymenobacter glaciei)
How it was run: as §1

[11] = system: Microbacterium 1 (Microbacterium arborescens)
How it was run: as §1

[12] = system: Neobacillus 1 (Neobacillus soli)
How it was run: as §1

[13] = system: Oryzobacter 1 (Oryzobacter terrae)
How it was run: as §1

[14] = system: Paenibacillus 1 (Paenibacillus castaneae)
How it was run: as §1

Measured: relative growth

Clc1ccc(C(c2ccc(Cl)cc2)C(Cl)(Cl)Cl)cc1
inactive: [1] 0.999 | [2] 0.972 | [3] 0.973 | [4] 1.02 | Community 10 0.832 | Community 4 0.976 | Community 6 0.983 | Community 7 1.11 | Community 8 0.997 | Community 9 1.03 | [8] 0.767 | [9] 0.979 | [10] 0.976 | [11] 0.973 | [12] 1.1 | [13] 1.06 | [14] 0.913
active: [5] 0.353 | [6] 0.211 | [7] 0.316

CC(C1CC1)C(O)(Cn1cncn1)c1ccc(Cl)cc1 (stereo not given)
inactive: [1] 0.97 | [2] 0.942 | [3] 0.964 | [4] 1.09 | [5] 0.89 | [6] 0.961 | [7] 0.944 | Community 10 1.02 | Community 4 1.01 | Community 6 1.02 | Community 7 1.02 | Community 8 1.04 | Community 9 0.989 | [8] 0.999 | [9] 0.955 | [10] 1.03 | [11] 0.987 | [12] 0.985 | [13] 0.982 | [14] 0.959

CC(C)(C)C(O)(CCc1ccc(Cl)cc1)Cn1cncn1 (stereo not given)
inactive: [1] 0.916 | [2] 0.917 | [3] 1.01 | [4] 0.949 | Community 10 0.835 | Community 4 0.913 | Community 6 0.878 | Community 7 0.983 | Community 8 0.995 | Community 9 0.862 | [9] 0.816 | [10] 1.04 | [11] 1 | [12] 0.945 | [14] 0.808
active: [5] 0.544 | [6] 0.232 | [7] 0.39 | [8] 0.671
1.41: [13]

CC(C)N1C(=O)c2ccccc2NS1(=O)=O
inactive: [1] 0.965 | [2] 0.994 | [3] 0.991 | [4] 0.998 | [5] 1.03 | [6] 1.05 | [7] 1.13 | Community 10 0.86 | Community 4 0.932 | Community 6 0.962 | Community 7 1.02 | Community 8 0.996 | Community 9 1.01 | [8] 1.09 | [9] 1.02 | [10] 1.09 | [11] 0.977 | [12] 1.04 | [13] 1.02 | [14] 0.96

COCC(=O)N(c1c(C)cccc1C)[C@H](C)C(=O)OC
inactive: [1] 0.971 | [2] 1.01 | [3] 1.02 | [4] 1 | [5] 0.981 | [6] 1.03 | [7] 1.04 | Community 10 0.999 | Community 4 1.21 | Community 6 1.08 | Community 7 0.993 | Community 8 1.06 | Community 9 1.1 | [8] 1.05 | [9] 1.02 | [10] 1.08 | [11] 1.03 | [12] 1.01 | [13] 0.955 | [14] 1.05

N#Cc1nn(-c2c(Cl)cc(C(F)(F)F)cc2Cl)c(N)c1[S+]([O-])C(F)(F)F (stereo not given)
inactive: [1] 0.981 | [2] 0.935 | [3] 1 | [4] 1.01 | [5] 0.911 | [6] 0.914 | [7] 0.853 | Community 10 1.05 | Community 4 1.07 | Community 6 1.06 | Community 7 0.995 | Community 8 1.05 | Community 9 1.04 | [8] 0.977 | [9] 1.01 | [10] 1.05 | [11] 1 | [12] 0.993 | [13] 0.998 | [14] 1.02

CC(Oc1ccc(Oc2nc3ccc(Cl)cc3o2)cc1)C(=O)O (stereo not given)
inactive: [1] 1.02 | [2] 1.01 | [3] 1.04 | [4] 1.01 | [5] 1.08 | [6] 0.93 | [7] 1.01 | Community 10 1.15 | Community 4 0.991 | Community 6 1.07 | Community 7 1.01 | Community 8 1.01 | Community 9 1.07 | [8] 0.971 | [9] 1.09 | [10] 1.05 | [11] 0.986 | [12] 1.05 | [13] 0.998 | [14] 1.11

O=C(Nc1ccccc1-c1ccc(Cl)cc1)c1cccnc1Cl
inactive: [1] 1.02 | [2] 0.995 | [3] 1.04 | [4] 0.962 | [5] 0.891 | [6] 1.01 | [7] 0.869 | Community 10 1.05 | Community 4 1.01 | Community 6 1.01 | Community 7 1 | Community 8 1.03 | Community 9 0.999 | [8] 1.04 | [9] 1 | [10] 1.11 | [11] 1.01 | [12] 1.06 | [13] 0.99 | [14] 1.02

Fc1ccc([C@]2(Cn3cncn3)O[C@H]2c2ccccc2Cl)cc1 (racemic)
inactive: [1] 0.946 | [2] 0.979 | [3] 0.974 | [4] 0.985 | [5] 0.883 | [6] 0.947 | [7] 0.856 | Community 10 0.962 | Community 4 0.965 | Community 6 1.05 | Community 7 1.15 | Community 8 1.04 | Community 9 0.984 | [8] 0.944 | [9] 0.938 | [10] 0.943 | [11] 1.01 | [12] 0.963 | [13] 1.13 | [14] 0.92

Nc1c(Cl)c(F)nc(OCC(=O)O)c1Cl
inactive: [1] 0.974 | [2] 1 | [3] 0.991 | [4] 1.03 | [5] 1.1 | [6] 1.02 | [7] 0.991 | Community 10 0.976 | Community 4 1.07 | Community 6 1.01 | Community 7 1.01 | Community 8 1.04 | Community 9 1.03 | [8] 1.07 | [9] 0.993 | [10] 1.03 | [11] 1.02 | [12] 1.04 | [13] 1.01 | [14] 1.03

CNC(=O)CSP(=S)(OC)OC
inactive: [1] 0.944 | [2] 0.984 | [3] 0.967 | [4] 1.02 | [5] 1.04 | [6] 0.992 | [7] 0.978 | Community 10 0.887 | Community 4 0.765 | Community 6 0.957 | Community 7 1.12 | Community 8 0.999 | Community 9 0.921 | [8] 1.06 | [9] 0.966 | [10] 0.971 | [11] 1 | [12] 0.948 | [13] 1.07 | [14] 0.975

CC(Oc1ccc(Oc2ncc(C(F)(F)F)cc2Cl)cc1)C(=O)O (stereo not given)
inactive: [1] 0.952 | [2] 0.974 | [3] 0.959 | [4] 0.969 | [5] 1.08 | [6] 1.03 | [7] 1.08 | Community 10 0.793 | Community 4 1.02 | Community 6 0.947 | Community 7 0.985 | Community 8 1.04 | Community 9 1.01 | [8] 0.929 | [9] 0.972 | [10] 1.05 | [11] 0.984 | [12] 0.973 | [13] 1.13 | [14] 0.966

Nc1c([N+](=O)[O-])ccc(Oc2ccccc2)c1Cl
inactive: [1] 0.959 | [2] 0.953 | [3] 0.961 | [4] 0.972 | [5] 0.894 | [6] 0.826 | [7] 0.957 | Community 10 0.833 | Community 4 0.851 | Community 6 0.856 | Community 7 0.955 | Community 8 1.03 | Community 9 0.907 | [8] 0.864 | [9] 0.917 | [10] 1.09 | [11] 1.03 | [12] 0.913 | [13] 1.05 | [14] 0.843

Cc1cccc2sc3nncn3c12
inactive: [1] 0.985 | [2] 0.988 | [3] 1 | [4] 0.915 | [5] 0.993 | [6] 0.932 | [7] 1.01 | Community 10 0.867 | Community 4 0.917 | Community 6 0.96 | Community 7 1.05 | Community 8 1.01 | Community 9 0.899 | [8] 1.01 | [9] 0.95 | [10] 0.996 | [11] 1.05 | [12] 0.969 | [13] 1.05 | [14] 0.943

COC(=O)N(C(=O)N1CO[C@@]2(C(=O)OC)Cc3cc(Cl)ccc3C2=N1)c1ccc(OC(F)(F)F)cc1
inactive: [1] 0.96 | [2] 0.963 | [3] 0.971 | [4] 1.03 | [5] 1 | [6] 0.972 | [7] 1.02 | Community 10 0.878 | Community 4 1.03 | Community 6 0.974 | Community 7 1.01 | Community 8 1.02 | Community 9 1.01 | [8] 1.1 | [9] 0.979 | [10] 1.05 | [11] 1.04 | [12] 1.03 | [13] 1.09 | [14] 0.948

CN/C(=N/CC1CCOC1)N[N+](=O)[O-] (stereo not given)
inactive: [1] 1 | [2] 1.02 | [3] 1.05 | [4] 1.02 | [5] 1.01 | [6] 1.03 | [7] 0.998 | Community 10 0.953 | Community 4 1.09 | Community 6 1 | Community 7 1.01 | Community 8 1.03 | Community 9 1.04 | [8] 1.04 | [9] 1.02 | [10] 1.06 | [11] 1.02 | [12] 0.994 | [13] 0.957 | [14] 1.01
